HTT prom inh – HTT promoter inhibition. HEK293 HTT promoter firefly luciferase reporter, 24 h. Potency, µM (titrated, usually from 57.5 µM), without a hit: top-dose activity change, negative = inhibition, hits mostly inhibitors. 0.93% of 48,000 active; note: potency is the fitted concentration of half-maximal effect; nearly all actives have a fitted effect of over 50% in size
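HEK293 Fluc reporter, 2,500 cells/well, 24 h pre-culture; cpds up to 57.5 uM final, 24 h 37 degrees C; Dual-Glo, 10 min RT; normalized vehicle = 0%, zero RLU = -100%.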
NTMT1 inhibitor – inhibitors of human N-terminal methyltransferase NTMT1. Q9BV86. NTMT1 MTase-Glo SAH luminescence, purified enzyme. Potency, µM (doses to about 114 µM), inactives show at the top dose activity change, negative = inhibition, most hits filed as inhibitors. 2.5% of 59,000 active. AID 1645870;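 note: potency is the fitted concentration of half-maximal effect; plate controls were DMSO vehicle for no effect and no enzyme for full effect; nearly all actives have a fitted effect of over 65% in size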
Target sequence (Q9BV86 whole entry, looked up): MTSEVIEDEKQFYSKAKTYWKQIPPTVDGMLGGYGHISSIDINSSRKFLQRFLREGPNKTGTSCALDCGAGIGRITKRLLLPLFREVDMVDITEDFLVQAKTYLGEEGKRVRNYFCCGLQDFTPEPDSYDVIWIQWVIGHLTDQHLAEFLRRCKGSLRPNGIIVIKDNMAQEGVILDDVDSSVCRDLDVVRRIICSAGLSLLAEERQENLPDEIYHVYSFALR
PTAP-TSG101 blk – TSG101-PTAP interaction inhibition, HIV-1 budding; Q99816; Fluorescence polarization, FITC-PTAP peptide/Tsg101, 20 min; Potency, µM (series often up to 115 µM), usual class: inhibitors; 44,000 tested, under 10 active; AID 1347069; note: potency is the fitted concentration of half-maximal effect; 0% is about no effect
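Compounds pinned into 10 uM Tsg101 binding domain, then 50 nM FITC-PTAP peptide added in pH 7.5 HEPES buffer; FP read after 20 min, room temperature. Total S+P intensity flags fluorescent compounds; active cut-off <25 µM, efficacy <60%.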
HTT-AS act – activates huntingtin-antisense promoter activity; HEK293 HTT-AS promoter firefly luciferase reporter, 24 h; response scale: percent change from vehicle, -100% = no light; Potency, µM (doses to about 57.5 µM), for the others: at the top dose activity change, positive = activation, actives largely listed as activators; 0.24% of 48,000 active; note: potency is the fitted concentration of half-maximal effect; nearly all actives have a fitted effect of over 55% in size
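HEK293 cells carrying firefly luciferase reporters were seeded at 2,500 per well in Opti-MEM and cultured for 24 h. They were then treated with compounds at up to 57.5 uM final for 24 h at 37 degrees C before Dual-Glo luminescence readout.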
B2AR arrestin ag – ADRB2 beta-arrestin recruitment; 44,000 tested, under 10 active; P07550; HTLA Tango cells, beta-arrestin recruitment, luciferase luminescence, 18 h; Potency, µM (doses to about 46.1 µM), most hits filed as activators; AID 1347077;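 note: potency is the fitted concentration of half-maximal effect; 0% = DMSO and full agonism = EC100 isoproterenol or metaproterenol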
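Tango cells expressing recombinant beta2-AR and beta-arrestin were treated with compounds (up to 46 microM titration) in DMEM with 1% FBS for 18 hr at 37 degrees C. Beta-arrestin recruitment drove tTA-dependent luciferase, read by luminescence; curves were fitted and classed.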
GALK inhibitor – inhibitors of human galactokinase (GALK); P51570; recombinant GALK, Kinase-Glo ATP luminescence, 1 h; Potency, µM (doses to about 57.5 µM), inactives show at the highest dose activity, negative = inhibition, usual class: inhibitors; 44,000 tested, under 10 active;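 note: plate controls were full GALK reaction for no effect and reaction lacking GALK for full effect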
Target sequence (P51570 whole entry, looked up): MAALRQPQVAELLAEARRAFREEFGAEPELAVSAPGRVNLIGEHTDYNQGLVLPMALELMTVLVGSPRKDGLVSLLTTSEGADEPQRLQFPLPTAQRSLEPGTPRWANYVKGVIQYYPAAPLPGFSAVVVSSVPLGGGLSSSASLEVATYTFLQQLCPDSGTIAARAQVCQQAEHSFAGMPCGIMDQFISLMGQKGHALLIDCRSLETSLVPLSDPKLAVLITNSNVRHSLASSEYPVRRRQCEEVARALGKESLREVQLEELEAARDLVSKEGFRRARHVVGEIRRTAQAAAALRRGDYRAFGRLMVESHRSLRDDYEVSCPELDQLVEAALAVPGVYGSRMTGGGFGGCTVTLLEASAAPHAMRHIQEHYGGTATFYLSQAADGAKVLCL
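5 nM GALK; 35 uM ATP; 100 uM D-galactose; 20 mM HEPES pH 8.0, 5 mM MgCl2, 60 mM NaCl, 1 mM DTT, 0.01% BSA; 1 h RT; Kinase-Glo Plus luminescence.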
Starred values were filed as active, the others as inactive; i = inactive; ? = inconclusive; . = no result given; ! = not active in a repeat; [ ] = dose if it differs, or a comment. The entries come from a sample that favours hits as a whole. Calls come from the whole dose curve; as a rule, active = well fitted curve in the direction sought with a large enough effect; inconclusive = small, poorly fitted or top-dose-only effect, or another doubt; inactive = no such curve, though single readings can be large; an effect the other way counts as inactive or inconclusive.

SMILES | HTT prom inh | NTMT1 inhibitor | PTAP-TSG101 blk | HTT-AS act | B2AR arrestin ag | GALK inhibitor
COc1cccc(NC(=O)c2ccc3c(=O)n4nc(Nc5ccccc5OC)sc4nc3c2)c1 | -8% | 79µM* | i | -34% | i | -1%
O=c1c(O)c(-c2ccc(O)c(O)c2)oc2cc(O)cc(O)c12 | -12% | ? | . | -6% | . | .
CCN(CC)CCNC(=O)c1c(C)[nH]c(/C=C2\C(=O)Nc3ccc(Cl)cc32)c1C | . | 25µM* | . | . | . | .
CC(C)CCC[C@@H](C)[C@H]1CC[C@H]2[C@@H]3CC=C4C[C@@H](OC(=O)NCCN(C)C)CC[C@]4(C)[C@H]3CC[C@]12C | . | 22µM* | . | . | . | .
Fc1cc(Nc2nc(-c3ccncc3)nc3ccccc23)ccc1OC(F)(F)F | . | -3% | . | . | . | .
CN(C)CCOc1ccc(/C(=C(/CCCl)c2ccccc2)c2ccccc2)cc1 | . | -1% | . | . | . | .
Cc1cc(Nc2ncc(Cl)c(Nc3ccccc3S(=O)(=O)C(C)C)n2)c(OC(C)C)cc1C1CCNCC1 | . | 14µM* | . | . | . | .
Cc1csc(CNc2ncnc3ccc(-c4ccoc4)cc23)c1 | . | -11% | . | . | . | .
COCCNC(=O)c1ccc2nc(CCc3ccccc3)oc2c1 | 24% | 89µM* | i | ? | i | 2%
CC1C=CC2CCCCC2C1CCC1CC(O)CC(=O)O1 (stereo not given) | . | 3%[57.5 µM] | . | . | . | .
O=C(Nc1ccccc1C(F)(F)F)N1Cc2ccccc2Oc2ncccc21 | 19% | 3% | i | 5% | i | -3%
CCN1C(=O)c2ccccc2Sc2ccc(NC(=O)Nc3cc(C)cc(C)c3)cc21 | 20µM* | 5% | i | -46% | i | 2%
Cc1ccc(S(=O)(=O)Nc2cccc(C(=O)Nc3nc(-c4ccccc4)cs3)c2Cl)cc1 | . | 7% | . | . | . | .
Cc1ccc(S(=O)(=O)Nc2cnccc2C(=O)Nc2nc(-c3ccc(Oc4ccccc4)cc3)cs2)cc1 | . | 45µM* | . | . | . | .
O=C(Nc1ccc(F)cc1F)N1CCN(c2ccc(Cl)c(Cl)c2)CC1 | ? | 1% | i | -28% | i | -2%
CCc1cccc(NC(=O)c2ccc3c(=O)n4nc(Nc5ccccc5OC)sc4nc3c2)c1 | ? | -10% | i | -51% | i | -1%
O=C(Nc1cc(-c2nc3cc(Cl)ccc3o2)ccc1Cl)c1cccc2ccccc12 | 25% | 3% | i | 18µM* | i | 8%
CC(C)(CO)n1cc(C(=O)c2cncc(NC(=O)Cc3ccc(Cl)cn3)c2)c2cnc(N)nc21 | . | 5% | . | . | . | .
Cc1ccc(/C=C/c2nc3ccccc3n2S(=O)(=O)c2ccc(Br)cc2)cc1 | 2% | ? | i | ? | i | -1%
COc1ccc(C2Nc3ccccc3C(=O)N2Cc2cccs2)cc1COc1c(C)cc(NC(C)=O)cc1C (stereo not given) | . | 9%[57.5 µM] | . | . | . | .
CC(C)(C)c1ccc(NC(=O)C2CCCN(c3cnccn3)C2)cc1 (stereo not given) | -8% | 89µM* | i | 19% | ? | 3%
Cc1cc(=O)c2c(O)c3c(O)cc(=O)c4c3c3c(cc(O)c1c23)C(C)(C)C=4O | -8% | 3.5µM*! | . | -12% | . | .
CC1Cc2ccccc2N1C(=O)Cc1nc(N2CCOCC2)cc(=O)[nH]1 (stereo not given) | . | 1% | . | . | . | .
N#Cc1ccc(Nc2ncc(-c3cccc4ccccc34)o2)cc1 | . | 7% | . | . | . | .
Cc1ccc(NC(=O)c2cccc(N3CCCS3(=O)=O)c2)cc1 | 10% | 15% | i | ? | i | -1%
SMILES | HTT prom inh | NTMT1 inhibitor | PTAP-TSG101 blk | HTT-AS act | B2AR arrestin ag | GALK inhibitor
Cc1nc(Nc2ncc(C(=O)Nc3c(C)cccc3Cl)s2)cc(N2CCN(CCO)CC2)n1 | ? | 22µM*! | . | -29% | . | .
C[C@H]1CC[C@@]2(OC1)O[C@H]1CC3C4CC=C5C[C@H](O)C[C@@H](O[C@@H]6O[C@@H](C)[C@H](O)[C@@H](O)[C@H]6O[C@@H]6O[C@@H](C)[C@H](O)[C@@H](O)[C@H]6O)[C@]5(C)C4CC[C@]3(C)[C@H]1[C@@H]2C (stereo not given in full) | . | -16%[12.6 µM] | . | . | . | .
COc1ccc2nc3n[nH]c(C)c3c(NCCOCCO)c2c1 | . | 20µM*! | . | . | . | .
O=C(Nc1cc(Cl)cc2c1[nH]c1cnccc12)c1cccnc1 | 1% | 18µM*! | . | -41% | . | .
Cc1cc(C)cc(NC(=O)c2cc(S(=O)(=O)N3CCCCCC3)cn2C)c1 | -9% | 13% | i | -13% | i | 1%
CCOc1ccccc1NC(=O)CCc1c(C)nc2cc(-c3ccccc3)nn2c1C | ? | 4% | i | -66% | i | 0%
CC1=C(C(=O)Nc2ccc(Cl)cc2)C(c2ccccc2)n2ncc(C(=O)Nc3ccccc3)c2N1 (stereo not given) | 25µM* | 13% | i | -55% | i | -8%
Cc1cc(-c2cnn3c(NCC4CC(C)(O)C4)cc(Oc4cccnc4)nc23)ccc1C(=O)NC1CC1 (stereo not given) | . | 9%[12.6 µM] | . | . | . | .
Cc1c(Cl)cccc1NC(=O)c1ccc2c(c1)CCCN2S(C)(=O)=O | ? | 2% | i | 12% | i | -12%
COc1ccccc1C(=O)N1c2ccccc2C(C)(c2ccc(Cl)cc2)CC1(C)C (stereo not given) | 25µM* | -1% | i | -50% | i | -5%
CCOc1ccccc1C1CC(=O)NC(C)=C1C(=O)OC1CCCCCC1 (stereo not given) | 32µM* | 0% | i | -45% | i | 1%
O=C(O)c1c(Cl)c(Cl)c(Cl)c(Cl)c1-c1c2cc(I)c(=O)c(I)c-2oc2c(I)c(O)c(I)cc12 | -23% | 3.5µM* | . | -46% | . | .
CC(C)c1ccc(NC(=O)c2ccc3c(c2)CCCN3S(C)(=O)=O)cc1 | 10µM* | 8% | i | -31% | i | 1%
CC(C)(C)c1ccc(S(=O)(=O)c2cnc(SCC(=O)Nc3ccc(F)c(Cl)c3)[nH]c2=O)cc1 | 4% | 25µM* | i | -10% | i | 20µM*
Fc1cccc(Cl)c1CNc1n[nH]c(-c2ccco2)n1 | 47% | -26% | i | 5µM* | i | 0%

From PubChem BioAssay
